# According to publication PMC7862700, “An all-to-all approach to the identification of sequence-specific readers for epigenetic DNA modifications on cytosine”:
# Tests used:
# Test in all cases: DAPPL (digital affinity profiling via proximity ligation, sequencing); 10 mM Tris-HCl pH 7.5, 50 mM NaCl, 1 mM DTT, 4% glycerol, room temperature, 30 min; GST-TFs on glutathione beads, 16-mer random dsDNA library, 0.1% formaldehyde crosslink after washing; high values mean tight binding
# FEV = biological target: T1, FEV (Homo sapiens, UniProt Q99581 1-238); settings: protein: recombinant; tags: N-terminal GST; dsDNA, one strand shown
# T1 sequence: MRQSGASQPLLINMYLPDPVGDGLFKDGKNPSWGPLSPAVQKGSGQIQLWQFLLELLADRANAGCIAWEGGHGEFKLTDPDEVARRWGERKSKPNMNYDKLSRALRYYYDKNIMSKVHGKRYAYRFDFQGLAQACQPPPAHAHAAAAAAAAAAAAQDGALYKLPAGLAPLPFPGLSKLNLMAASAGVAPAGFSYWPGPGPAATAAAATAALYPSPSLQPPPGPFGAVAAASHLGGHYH
# Method in brief: (§1)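 Human transcription factors carrying a GST fusion were produced in yeast, bound to glutathione beads, tagged with DNA barcodes and pooled together with a tag-only sample. Each pool was held with 200 nmole of a random double-stranded 16-mer DNA library in Tris/NaCl/DTT/glycerol buffer for 30 min at room temperature, then washed, crosslinked in 0.1% formaldehyde, proximity-ligated with BsaI/T4 ligase (1 h, 37 °C), PCR-amplified and sequenced on an Illumina NextSeq500. Binding signal is the read frequency of each hexamer for a given factor divided by its frequency in the tag-only sample.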
# ETV5 = ETV5 (Homo sapiens, UniProt P41161 1-510); settings: protein: recombinant; tags: N-terminal GST; dsDNA, one strand shown
# Chain of ETV5 (P41161 whole entry): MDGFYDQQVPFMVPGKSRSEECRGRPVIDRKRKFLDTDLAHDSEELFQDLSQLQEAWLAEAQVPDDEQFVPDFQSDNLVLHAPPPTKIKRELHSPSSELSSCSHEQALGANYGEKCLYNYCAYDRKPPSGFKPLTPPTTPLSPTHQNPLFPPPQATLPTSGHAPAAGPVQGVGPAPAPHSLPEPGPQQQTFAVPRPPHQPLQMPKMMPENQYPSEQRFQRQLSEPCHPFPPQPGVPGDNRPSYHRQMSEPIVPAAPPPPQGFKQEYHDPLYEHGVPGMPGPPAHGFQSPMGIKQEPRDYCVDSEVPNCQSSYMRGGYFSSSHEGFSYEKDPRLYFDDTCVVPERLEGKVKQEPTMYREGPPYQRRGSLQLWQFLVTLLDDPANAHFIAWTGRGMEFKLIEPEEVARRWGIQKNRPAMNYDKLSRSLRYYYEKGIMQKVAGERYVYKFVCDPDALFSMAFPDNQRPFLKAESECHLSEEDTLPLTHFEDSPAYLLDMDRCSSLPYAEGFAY
# Method in brief: as §1
# HSF1 = HSF1 (Homo sapiens, UniProt Q00613 1-529); settings: protein: recombinant; tags: N-terminal GST; chain copies: 3; dsDNA, one strand shown
# Chain of HSF1 (Q00613 whole entry): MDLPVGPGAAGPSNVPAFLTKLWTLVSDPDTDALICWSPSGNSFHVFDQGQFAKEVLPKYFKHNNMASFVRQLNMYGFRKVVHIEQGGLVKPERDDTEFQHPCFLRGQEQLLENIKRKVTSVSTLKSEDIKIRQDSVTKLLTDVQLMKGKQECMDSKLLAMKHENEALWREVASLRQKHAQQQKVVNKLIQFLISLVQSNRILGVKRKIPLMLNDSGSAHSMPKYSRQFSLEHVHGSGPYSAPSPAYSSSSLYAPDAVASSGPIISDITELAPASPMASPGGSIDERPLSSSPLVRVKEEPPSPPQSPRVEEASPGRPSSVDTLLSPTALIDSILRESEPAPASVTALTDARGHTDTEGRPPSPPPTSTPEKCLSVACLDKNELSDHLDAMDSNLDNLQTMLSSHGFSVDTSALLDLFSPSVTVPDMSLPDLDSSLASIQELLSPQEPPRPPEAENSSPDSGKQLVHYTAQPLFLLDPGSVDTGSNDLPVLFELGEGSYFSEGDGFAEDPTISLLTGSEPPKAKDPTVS
# Method in brief: as §1
# SPIC = biological target: T2, SPIC (Homo sapiens, UniProt Q8N5J4 1-248); settings: protein: recombinant; tags: N-terminal GST; dsDNA, one strand shown
# T2 sequence: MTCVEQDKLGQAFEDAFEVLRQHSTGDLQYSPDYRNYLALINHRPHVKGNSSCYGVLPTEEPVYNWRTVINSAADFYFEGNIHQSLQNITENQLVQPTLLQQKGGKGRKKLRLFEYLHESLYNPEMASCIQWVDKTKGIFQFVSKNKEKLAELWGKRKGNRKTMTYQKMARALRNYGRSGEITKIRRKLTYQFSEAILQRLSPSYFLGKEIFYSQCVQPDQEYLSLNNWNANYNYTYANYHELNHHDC
# Method in brief: as §1
# ELF4 = ELF4 (Homo sapiens, UniProt Q99607 1-663); settings: protein: recombinant; tags: N-terminal GST; dsDNA, one strand shown
# Chain of ELF4 (Q99607 whole entry): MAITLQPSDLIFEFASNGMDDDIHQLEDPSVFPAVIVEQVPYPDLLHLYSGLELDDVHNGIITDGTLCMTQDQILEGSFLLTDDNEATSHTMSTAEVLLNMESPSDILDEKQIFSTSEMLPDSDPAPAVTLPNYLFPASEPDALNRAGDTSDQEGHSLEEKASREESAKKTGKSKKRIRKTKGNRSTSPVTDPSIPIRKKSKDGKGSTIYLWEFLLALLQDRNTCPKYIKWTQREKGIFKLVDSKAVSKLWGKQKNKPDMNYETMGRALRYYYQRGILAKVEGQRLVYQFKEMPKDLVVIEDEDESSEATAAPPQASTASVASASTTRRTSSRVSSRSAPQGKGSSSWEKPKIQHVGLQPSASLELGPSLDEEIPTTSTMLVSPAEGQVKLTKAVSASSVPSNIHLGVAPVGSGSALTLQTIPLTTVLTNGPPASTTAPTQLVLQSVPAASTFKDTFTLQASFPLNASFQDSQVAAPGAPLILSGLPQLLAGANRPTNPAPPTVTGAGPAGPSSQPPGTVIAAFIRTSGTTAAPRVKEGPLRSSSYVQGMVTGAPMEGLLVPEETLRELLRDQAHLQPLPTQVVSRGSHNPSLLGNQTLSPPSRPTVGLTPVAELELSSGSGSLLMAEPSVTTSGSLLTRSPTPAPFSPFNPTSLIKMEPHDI
# Method in brief: as §1
# ELK4 = biological target: T3, ELK4 (Homo sapiens, UniProt P28324-2 1-405); settings: protein: recombinant; tags: N-terminal GST; dsDNA, one strand shown
# T3 sequence: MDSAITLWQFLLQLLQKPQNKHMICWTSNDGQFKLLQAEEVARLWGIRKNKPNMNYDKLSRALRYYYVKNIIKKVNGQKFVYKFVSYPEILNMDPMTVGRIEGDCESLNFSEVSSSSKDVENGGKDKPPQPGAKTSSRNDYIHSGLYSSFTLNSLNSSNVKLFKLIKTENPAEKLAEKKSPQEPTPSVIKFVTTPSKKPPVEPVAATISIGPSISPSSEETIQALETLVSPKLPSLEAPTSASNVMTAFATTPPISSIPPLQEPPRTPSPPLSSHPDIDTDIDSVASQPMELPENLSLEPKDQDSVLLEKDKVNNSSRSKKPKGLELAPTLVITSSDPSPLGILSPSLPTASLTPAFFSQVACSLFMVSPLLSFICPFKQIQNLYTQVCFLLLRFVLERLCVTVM
# Method in brief: as §1
# ETV2 = biological target: T4, ETV2 (Homo sapiens, UniProt O00321 1-342); settings: protein: recombinant; tags: N-terminal GST; dsDNA, one strand shown
# T4 sequence: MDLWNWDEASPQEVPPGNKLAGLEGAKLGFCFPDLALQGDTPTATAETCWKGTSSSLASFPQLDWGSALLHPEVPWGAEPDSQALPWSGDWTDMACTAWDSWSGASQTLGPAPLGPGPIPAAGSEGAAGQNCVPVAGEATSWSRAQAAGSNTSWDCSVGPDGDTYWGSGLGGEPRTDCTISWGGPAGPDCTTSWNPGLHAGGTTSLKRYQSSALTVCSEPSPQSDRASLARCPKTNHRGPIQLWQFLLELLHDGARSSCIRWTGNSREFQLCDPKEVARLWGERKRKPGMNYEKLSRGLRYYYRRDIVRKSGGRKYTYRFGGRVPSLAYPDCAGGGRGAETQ
# Method in brief: as §1
# ELF3 = biological target: T5, ELF3 (Homo sapiens, UniProt P78545 1-371); settings: protein: recombinant; tags: N-terminal GST; dsDNA, one strand shown
# T5 sequence: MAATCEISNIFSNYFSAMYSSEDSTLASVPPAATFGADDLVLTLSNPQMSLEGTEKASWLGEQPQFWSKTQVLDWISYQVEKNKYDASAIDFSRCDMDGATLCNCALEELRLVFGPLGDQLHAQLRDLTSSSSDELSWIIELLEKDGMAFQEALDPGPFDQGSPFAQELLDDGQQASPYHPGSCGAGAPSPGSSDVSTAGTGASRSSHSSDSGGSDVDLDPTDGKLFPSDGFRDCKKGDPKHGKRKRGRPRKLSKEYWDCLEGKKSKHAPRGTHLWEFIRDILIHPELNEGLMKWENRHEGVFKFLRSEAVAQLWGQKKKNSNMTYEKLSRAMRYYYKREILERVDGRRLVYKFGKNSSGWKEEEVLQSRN
# Method in brief: as §1
# CRX = CRX (Homo sapiens, UniProt O43186 1-299); settings: protein: recombinant; tags: N-terminal GST; dsDNA, one strand shown
# Chain of CRX (O43186 whole entry): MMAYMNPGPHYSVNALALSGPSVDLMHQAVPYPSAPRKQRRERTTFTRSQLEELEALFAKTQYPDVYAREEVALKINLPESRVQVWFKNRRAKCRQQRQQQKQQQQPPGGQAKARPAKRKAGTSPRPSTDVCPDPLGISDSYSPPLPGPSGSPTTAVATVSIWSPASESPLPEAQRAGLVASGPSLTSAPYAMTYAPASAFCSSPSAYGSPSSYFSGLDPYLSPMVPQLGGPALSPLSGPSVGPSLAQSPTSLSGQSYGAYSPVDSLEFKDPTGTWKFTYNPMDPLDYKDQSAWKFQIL
# Method in brief: as §1
# ETV1 = ETV1 (Homo sapiens, UniProt P50549 1-477); settings: protein: recombinant; tags: N-terminal GST; dsDNA, one strand shown
# Chain of ETV1 (P50549 whole entry): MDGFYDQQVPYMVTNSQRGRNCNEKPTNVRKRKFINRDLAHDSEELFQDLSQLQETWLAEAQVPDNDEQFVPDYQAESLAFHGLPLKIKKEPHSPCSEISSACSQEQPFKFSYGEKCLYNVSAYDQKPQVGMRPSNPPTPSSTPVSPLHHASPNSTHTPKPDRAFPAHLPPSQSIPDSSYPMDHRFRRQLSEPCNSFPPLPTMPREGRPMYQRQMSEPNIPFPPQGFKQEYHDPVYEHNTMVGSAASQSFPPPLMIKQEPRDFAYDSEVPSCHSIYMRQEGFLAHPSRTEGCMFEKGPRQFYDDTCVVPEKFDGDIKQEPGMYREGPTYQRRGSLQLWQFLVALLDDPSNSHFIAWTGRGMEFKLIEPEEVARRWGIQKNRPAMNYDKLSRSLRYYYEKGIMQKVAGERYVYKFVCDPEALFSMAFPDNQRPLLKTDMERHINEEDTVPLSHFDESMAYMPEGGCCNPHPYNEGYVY
# Method in brief: as §1
# ERF = biological target: T6, ERF (Homo sapiens, UniProt P50548 1-548); settings: protein: recombinant; tags: N-terminal GST; dsDNA, one strand shown
# T6 sequence: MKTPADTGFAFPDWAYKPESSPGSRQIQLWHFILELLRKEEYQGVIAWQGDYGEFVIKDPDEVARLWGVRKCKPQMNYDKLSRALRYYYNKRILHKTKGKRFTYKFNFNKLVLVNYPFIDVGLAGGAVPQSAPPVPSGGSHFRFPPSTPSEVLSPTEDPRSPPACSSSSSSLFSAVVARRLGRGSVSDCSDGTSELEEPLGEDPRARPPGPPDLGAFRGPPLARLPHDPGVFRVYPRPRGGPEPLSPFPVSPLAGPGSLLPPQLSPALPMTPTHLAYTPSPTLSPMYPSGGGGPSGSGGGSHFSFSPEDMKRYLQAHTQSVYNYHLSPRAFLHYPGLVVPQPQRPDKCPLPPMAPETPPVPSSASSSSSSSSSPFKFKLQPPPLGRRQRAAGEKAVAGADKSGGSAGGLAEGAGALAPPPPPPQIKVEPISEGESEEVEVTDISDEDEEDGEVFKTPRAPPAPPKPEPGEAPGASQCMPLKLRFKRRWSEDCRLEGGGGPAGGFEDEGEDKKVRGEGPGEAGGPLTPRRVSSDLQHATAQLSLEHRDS
# Method in brief: as §1
# ETV3L = biological target: T7, ETV3L (Homo sapiens, UniProt Q6ZN32 1-361); settings: protein: recombinant; tags: N-terminal GST; dsDNA, one strand shown
# T7 sequence: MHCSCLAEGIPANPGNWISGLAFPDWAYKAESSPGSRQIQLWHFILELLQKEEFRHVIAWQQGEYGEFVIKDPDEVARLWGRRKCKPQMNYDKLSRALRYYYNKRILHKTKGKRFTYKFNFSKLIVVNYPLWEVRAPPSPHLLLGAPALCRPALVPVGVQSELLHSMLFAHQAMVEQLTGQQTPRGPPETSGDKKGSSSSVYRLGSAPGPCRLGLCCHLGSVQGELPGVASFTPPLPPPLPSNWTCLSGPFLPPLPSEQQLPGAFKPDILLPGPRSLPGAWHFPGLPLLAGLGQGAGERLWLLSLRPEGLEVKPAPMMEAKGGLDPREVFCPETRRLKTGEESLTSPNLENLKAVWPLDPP
# Method in brief: as §1
# ETS2 = biological target: T8, ETS2 (Homo sapiens, UniProt P15036 1-469); settings: protein: recombinant; tags: N-terminal GST; dsDNA, one strand shown
# T8 sequence: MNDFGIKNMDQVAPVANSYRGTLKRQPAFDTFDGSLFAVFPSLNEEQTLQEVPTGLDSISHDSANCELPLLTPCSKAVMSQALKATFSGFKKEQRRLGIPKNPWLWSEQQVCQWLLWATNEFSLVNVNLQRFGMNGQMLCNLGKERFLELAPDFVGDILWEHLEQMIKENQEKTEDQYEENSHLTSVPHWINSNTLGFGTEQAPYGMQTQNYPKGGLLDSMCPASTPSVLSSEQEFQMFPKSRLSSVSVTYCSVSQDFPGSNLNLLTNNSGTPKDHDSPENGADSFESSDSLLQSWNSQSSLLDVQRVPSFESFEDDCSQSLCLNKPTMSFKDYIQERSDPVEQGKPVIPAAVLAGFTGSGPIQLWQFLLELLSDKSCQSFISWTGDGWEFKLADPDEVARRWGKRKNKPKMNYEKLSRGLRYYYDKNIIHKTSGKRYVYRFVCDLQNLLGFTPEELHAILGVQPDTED
# Method in brief: as §1
# SPDEF = biological target: T9, SPDEF (Homo sapiens, UniProt O95238 1-335); settings: protein: recombinant; tags: N-terminal GST; dsDNA, one strand shown
# T9 sequence: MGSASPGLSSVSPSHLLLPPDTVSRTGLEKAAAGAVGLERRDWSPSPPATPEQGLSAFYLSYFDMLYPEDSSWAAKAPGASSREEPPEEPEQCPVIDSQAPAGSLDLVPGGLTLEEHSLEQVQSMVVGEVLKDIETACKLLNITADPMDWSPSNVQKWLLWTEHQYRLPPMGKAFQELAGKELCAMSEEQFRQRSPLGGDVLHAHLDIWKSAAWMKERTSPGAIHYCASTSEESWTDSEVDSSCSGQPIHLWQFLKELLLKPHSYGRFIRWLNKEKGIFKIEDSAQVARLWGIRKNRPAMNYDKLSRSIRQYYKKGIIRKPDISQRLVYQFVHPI
# Method in brief: as §1
# ETV7 = biological target: T10, ETV7 (Homo sapiens, UniProt Q9Y603 1-341); settings: protein: recombinant; tags: N-terminal GST; dsDNA, one strand shown
# T10 sequence: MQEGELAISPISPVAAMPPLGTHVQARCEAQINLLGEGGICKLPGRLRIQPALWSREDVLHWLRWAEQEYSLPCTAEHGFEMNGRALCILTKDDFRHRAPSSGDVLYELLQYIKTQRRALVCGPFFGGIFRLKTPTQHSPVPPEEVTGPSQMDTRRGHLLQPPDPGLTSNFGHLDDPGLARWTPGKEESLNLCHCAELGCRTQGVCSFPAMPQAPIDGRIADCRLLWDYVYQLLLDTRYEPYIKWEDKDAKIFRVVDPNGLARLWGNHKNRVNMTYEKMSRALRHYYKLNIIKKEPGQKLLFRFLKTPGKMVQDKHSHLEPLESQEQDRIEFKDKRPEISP
# Method in brief: as §1
# ELF5 = biological target: T11, ELF5 (Homo sapiens, UniProt Q9UKW6-2 1-255); settings: protein: recombinant; tags: N-terminal GST; dsDNA, one strand shown
# T11 sequence: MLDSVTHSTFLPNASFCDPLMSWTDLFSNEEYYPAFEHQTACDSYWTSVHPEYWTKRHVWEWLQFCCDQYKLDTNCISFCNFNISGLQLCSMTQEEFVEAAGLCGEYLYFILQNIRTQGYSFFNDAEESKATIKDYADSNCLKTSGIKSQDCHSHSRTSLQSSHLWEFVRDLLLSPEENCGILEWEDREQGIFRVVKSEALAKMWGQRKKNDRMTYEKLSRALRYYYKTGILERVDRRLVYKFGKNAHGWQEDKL
# Method in brief: as §1
# ETV3 = biological target: T12, ETV3 (Homo sapiens, UniProt P41162-2 1-143); settings: protein: recombinant; tags: N-terminal GST; dsDNA, one strand shown
# T12 sequence: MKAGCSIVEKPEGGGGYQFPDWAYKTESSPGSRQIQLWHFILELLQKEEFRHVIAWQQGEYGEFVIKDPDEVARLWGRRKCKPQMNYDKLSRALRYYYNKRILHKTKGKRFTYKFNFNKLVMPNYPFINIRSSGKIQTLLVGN
# Method in brief: as §1
# ETV6 = ETV6 (Homo sapiens, UniProt P41212 1-452); settings: protein: recombinant; tags: N-terminal GST; dsDNA, one strand shown
# Chain of ETV6 (P41212 whole entry): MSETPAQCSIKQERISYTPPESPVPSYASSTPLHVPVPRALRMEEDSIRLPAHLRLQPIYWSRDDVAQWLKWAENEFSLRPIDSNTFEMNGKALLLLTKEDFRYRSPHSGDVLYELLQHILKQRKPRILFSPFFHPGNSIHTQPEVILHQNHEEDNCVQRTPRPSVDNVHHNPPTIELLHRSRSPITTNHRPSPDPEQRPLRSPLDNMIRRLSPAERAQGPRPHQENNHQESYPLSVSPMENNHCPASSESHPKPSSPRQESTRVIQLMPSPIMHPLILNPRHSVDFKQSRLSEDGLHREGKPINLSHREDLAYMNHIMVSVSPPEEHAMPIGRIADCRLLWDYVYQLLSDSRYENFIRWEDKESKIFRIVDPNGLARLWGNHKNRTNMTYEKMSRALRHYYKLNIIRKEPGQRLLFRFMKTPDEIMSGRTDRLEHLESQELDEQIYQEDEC
# Method in brief: as §1
sequence,measurement,setting,value
CTTAGC,binding signal,FEV,"1.12 fold enrichment (6-mer frequency, TF over GST control)"
same,binding signal,ETV5,"1.18 fold enrichment (6-mer frequency, TF over GST control)"
same,binding signal,HSF1,"1.47 fold enrichment (6-mer frequency, TF over GST control)"
same,binding signal,SPIC,"1.35 fold enrichment (6-mer frequency, TF over GST control)"
same,binding signal,ELF4,"1.28 fold enrichment (6-mer frequency, TF over GST control)"
same,binding signal,ELK4,"1.21 fold enrichment (6-mer frequency, TF over GST control)"
same,binding signal,ETV2,"1.3 fold enrichment (6-mer frequency, TF over GST control)"
same,binding signal,ELF3,"1.07 fold enrichment (6-mer frequency, TF over GST control)"
same,binding signal,CRX,"2.17 fold enrichment (6-mer frequency, TF over GST control)"
same,binding signal,ETV1,"1.24 fold enrichment (6-mer frequency, TF over GST control)"
same,binding signal,ERF,"1.25 fold enrichment (6-mer frequency, TF over GST control)"
same,binding signal,ETV3L,"1.23 fold enrichment (6-mer frequency, TF over GST control)"
same,binding signal,ETS2,"1.18 fold enrichment (6-mer frequency, TF over GST control)"
same,binding signal,SPDEF,"1.15 fold enrichment (6-mer frequency, TF over GST control)"
same,binding signal,ETV7,"1.16 fold enrichment (6-mer frequency, TF over GST control)"
same,binding signal,ELF5,"1.16 fold enrichment (6-mer frequency, TF over GST control)"
same,binding signal,ETV3,"1.22 fold enrichment (6-mer frequency, TF over GST control)"
same,binding signal,ETV6,"1.2 fold enrichment (6-mer frequency, TF over GST control)"
